# Compound activity deposited in PubChem by National Center for Advancing Translational Sciences (NCATS).
# Shown are actives, neighbours in structure and some others; about 7.3% of the full set was active somewhere.
# ELG1 genotox = induces genotoxicity in HEK293T cells with luciferase-tagged ELG1. HEK293T ELG1-luciferase reporter, luminescence, 16 h. Potency, µM (top dose mostly 46 µM), for the others: at the highest dose activity change, positive = activation, hits mostly activators. 1.3% of 330,000 active. AID 504466; further: % of control where 0% means no effect; nearly all actives have a fitted effect of over 60% in size
#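 After overnight (16 hr) compound treatment at 37 °C, ELG1-luciferase HEK293T cells were lysed with ONE-Glo; luminescence quantified 30 min later at room temperature.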
# Luc counter = Kinase-Glo luciferase inhibition (counter-screen); Potency, µM (doses to about 38.3 µM), without a hit: at the highest dose activity change, negative = inhibition, usual class: inhibitors; 0.28% of 200,000 active; Q27757; Kinase-Glo luciferase, ATP luminescence, 8 min; further: on the % scale 0 is the no-effect control and ±100 the full control effect; nearly all actives have a fitted effect of over 60% in size
#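 Kinase-Glo luciferase light output from ATP and luciferin was measured with 10 uM ATP, within the enzyme's linear range. Buffer: 50 mM imidazole pH 7.2, 50 mM KCl, 7 mM MgCl2, 0.01% Tween 20, 0.05% BSA; luminescence read after 8 min at ambient temperature.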
# SMN2 splice enh = increases expression of the SMN2 splice variant | 2.8% of 210,000 active | AID 1458 | HEK293 SMN2-luciferase splicing reporter, luminescence, 30-36 h | Potency, µM (series often up to 46.1 µM), inactives show at the top dose activity change, positive = activation, hits mostly activators; further: % of control where 0% means no effect; nearly all actives have a fitted effect of over 55% in size
#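 HEK293 cells carry an SMN2 minigene-luciferase reporter in which exon 7 inclusion puts luciferase in frame. Cells were seeded at 2000 cells/well, attached for 10-12 hours, then exposed to compounds for 30-36 hours at 37C before ONE-Glo luminescence.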
# Rab9 promoter act = activators of Rab9 promoter; Potency, µM (top dose mostly 9.22 µM), for the others: at the top dose activation, negative = inhibition, actives largely listed as activators; 2.8% of 320,000 active; AID 485297; Huh7 Rab9 promoter-luciferase reporter, luminescence, 24 h; further: % of control where 0% means no effect; nearly all actives have a fitted effect of over 60% in size
#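 Using Huh7 cells stably transfected with Rab9 promoter–luciferase, compounds were incubated 24 h at 37 °C, 5% CO2; luciferase luminescence was read 10 min after reagent addition.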
# FLuc modulator = inhibits or activates purified firefly luciferase, miR-21 counter-screen. purified FLuc, Km substrates, luminescence inhibition. 6.9% of 360,000 active. Potency, µM (doses to about 57.5 µM), inactives show top-dose activity change, negative = inhibition, most hits filed as inhibitors. P08659. AID 588342;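 further: plate controls were vehicle for no effect and reference inhibitor for full effect; nearly all actives have a fitted effect of over 55% in size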
# Target sequence (P08659 whole entry, looked up): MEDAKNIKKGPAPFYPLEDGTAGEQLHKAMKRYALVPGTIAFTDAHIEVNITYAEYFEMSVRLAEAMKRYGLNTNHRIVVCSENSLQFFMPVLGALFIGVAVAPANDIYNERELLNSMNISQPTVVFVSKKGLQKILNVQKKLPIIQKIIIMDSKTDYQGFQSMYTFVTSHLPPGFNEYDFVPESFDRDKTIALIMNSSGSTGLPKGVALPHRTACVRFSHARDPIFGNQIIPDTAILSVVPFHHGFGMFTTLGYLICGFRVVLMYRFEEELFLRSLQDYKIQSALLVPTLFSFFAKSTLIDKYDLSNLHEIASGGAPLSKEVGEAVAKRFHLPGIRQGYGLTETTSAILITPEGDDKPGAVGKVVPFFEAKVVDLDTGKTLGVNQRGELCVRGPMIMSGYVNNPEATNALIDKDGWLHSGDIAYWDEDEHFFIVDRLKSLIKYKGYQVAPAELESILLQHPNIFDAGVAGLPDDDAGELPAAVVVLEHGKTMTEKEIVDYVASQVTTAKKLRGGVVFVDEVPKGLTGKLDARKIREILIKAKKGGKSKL
#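 Biochemical qHTS of compounds, final roughly 60 µM downward over six points, against 10 nM purified firefly luciferase using Km concentrations of substrates (10 uM D-luciferin, 10 uM ATP) in Tris acetate pH 7.5 buffer; luminescence output.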
# NPC1 prom act = activators of NPC1 promoter; Huh7 NPC1 promoter luciferase reporter, 24 h; Potency, µM (titrated, usually from 9.22 µM), inactives show at the top dose activation, usual class: activators; 2.4% of 320,000 active; AID 485313; further: % of control where 0% means no effect; nearly all actives have a fitted effect of over 60% in size
#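 Luminescence from an NPC1 promoter-driven luciferase reporter in stably transfected Huh7 cells was measured after 24 h compound treatment at 37 °C, followed by 10 min ambient incubation with luciferase detection reagent.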
# An asterisk follows results filed as active; u = inconclusive; x = not tested or not shown; [ ] = dose if it differs, or a comment. The call rests on the fitted dose curve; in most records, active means well fitted curve in the direction sought with a large enough effect; inconclusive means small, poorly fitted or top-dose-only effect, or another doubt; inactive means no such curve, though single readings can be large; an effect the other way counts as inactive or inconclusive. Potency means the concentration at half of the fitted maximal effect.
SMILES,ELG1 genotox,Luc counter,SMN2 splice enh,Rab9 promoter act,FLuc modulator,NPC1 prom act
COc1cccc(C(=O)CSc2nnc(-c3cccs3)o2)c1,3%,0%,-2%,3%,-5%,-1%
CC(=O)c1ccc(NC(=S)Nc2ccc(Br)c(Cl)c2)cc1,-6%,-1%,0%,14%,-13%,-2%
CN(CCO)Cc1ncccc1O,x,-1%[7.66 µM],-3%[9.22 µM],x,x,x
COc1ccccc1N1CCN(C(=O)c2cc(CC(C)C)on2)CC1,x,x,0%,x,-2%,x
COc1ccc(-c2nc(C)ncc2-c2ccccc2)c(O)c1,1%,x,x,-4%,1%,7%
COC(=O)C[C@H](NC(=O)[C@H](C)NC(=O)[C@@H](NC(=O)OCc1ccccc1)C(C)C)C(=O)CF,x,x,26%,x,x,x
Cc1cc(C)c(C#N)c(SCC(=O)Nc2ccccc2C#N)n1,x,x,x,x,3%,x
Cc1c(NS(C)(=O)=O)cccc1-c1nc2ccccc2s1,x,x,x,x,8.5µM*,x
O=C(NCCc1ccccc1)c1ccc(Br)o1,u,0%,28%,4µM*,u,u
COc1cccc(/C(C)=N/NC(=O)c2cc(-c3cccnc3)nc3ccccc23)c1,0%,-3%,-17%,0%,-18%,0%
COc1ccccc1/C=C/C=N/NC(=O)c1ccco1,u,x,x,u,17µM*,u
Cn1c2ccccc2c2nnc(SCC(=O)Nc3cccc(O)c3)nc21,11%,x,x,6%,6.7µM*,-1%
COc1ccc(/C=N/Nc2ncc(-c3ccccc3)cn2)c(OC)c1,5%,-1%,-25%,1%,-3%,-3%
CC(=O)c1cccc(NC(=O)c2cnn3ccccc23)c1,12µM*,u,x,3.2µM*,12µM*,5µM*
COc1ccc(-c2ccc(-c3noc(-c4ccccc4OC)n3)c(OC)n2)cc1,7%,6%,-16%,3%,0%,0%
Cc1ccc(Nc2nnc(SCC(=O)Nc3cccc(S(=O)(=O)N4CCCCC4)c3)s2)cc1,-2%,2%,24%,17%,2.7µM*,15%
CCOC(=O)c1cccc(NC(=O)c2cccs2)c1,u,-4%,-11%,18%,21µM*,27%
c1ccc(OCc2nc3ccccc3[nH]2)cc1,u,-20%,13µM*,4µM*,12µM*,2.8µM*
C/C=N/NC(=O)c1cc(Br)ccc1O,-1%,2%,-10%,-3%,6%,1%
CC(CC(=O)c1cccs1)CC(=O)c1cccs1,29%,-3%,u,2.8µM*,21µM*,2.8µM*
CC(Oc1ccc(F)cc1)C(=O)Nc1nc(-c2ccc(F)cc2)ns1 (centres undefined),x,x,-44%,x,u,x
CC(=O)N1CCN(c2ccc(NC(=O)c3cccc(Cl)c3)cc2)CC1,u,x,x,u,u,2.2µM*
N[C@@]1(C(=O)O)CO[C@H]2[C@H](C(=O)O)[C@H]21,x,1%[39.9 µM],x,x,x,x
COc1ccc(-c2cc(=Nc3ccc(C)cc3)c3ccccc3o2)cc1,-9%,3%,-20%,-33%,0%,-7%
NC(=O)c1cc(Cl)ccc1OCC(=O)Nc1ccc2c(c1)OCO2,u,x,x,1.3µM*,0.85µM*,1.4µM*
SMILES,ELG1 genotox,Luc counter,SMN2 splice enh,Rab9 promoter act,FLuc modulator,NPC1 prom act
COc1ccc(-c2noc(-c3cccc(Cl)c3)n2)cc1OC,u,1%,u,28%,u,u
O=C(Nc1ccc2nc(-c3ccc(Br)o3)[nH]c2c1)c1cccs1,-1%,-4%,-13%,23%,4.3µM*,0%
COc1ccc(C(=O)Nc2ccccc2C(=O)Nc2ccccc2C(=O)O)cc1,2%,x,x,2.8µM*,0.48µM*,3.2µM*
CCc1nnc(NC(=O)c2csc3c2CCC(C)C3)s1 (centres undefined),u,-1%,u,2µM*,-8%,u
N/C(=N\OC(=O)CC1CCCCC1)c1ccc([N+](=O)[O-])cc1,2%,2%,4%,-1%,u,6%
CCSc1nnc(-c2ccccc2SC)o1,-6%,0%,6%,2%,u,-1%
CC(=O)O[C@H]1CC2(C)[C@@H](C[C@@H](O)[C@H]3[C@@]4(C)CC[C@@H](O)[C@@H](C)[C@@H]4CC[C@@]32C)C1=C(CCC=C(C)C)C(=O)O (some centres undefined),x,0%,7%,-8%[46.1 µM],x,2%[46.1 µM]
CN(C)c1ccc(/C=N/NC(=O)c2ccco2)cc1,4.1µM*,u,8.9µM*,0.56µM*,2.7µM*,0.79µM*
Cc1cc(C)c(C#N)c(SCC(=O)Nc2ccc3c(c2)OCO3)n1,16µM*,0%,16µM*,u,-10%,u
CCOc1ccc(C(=O)/C=C/Nc2ccc(S(=O)(=O)Nc3onc(C)c3C)cc2)cc1,u,1%,u,14%,15µM*,-1%
Cc1ccc(NC(=O)c2cc(-c3ccc4c(c3)OCO4)on2)cc1,17%,x,-3%,20%,-5%,1%
CCc1ccc(NC(=O)C2CCCN(S(=O)(=O)c3c(C)noc3/C=C/N(C)C)C2)cc1 (centres undefined),x,x,2%,x,2%,x
O=C(c1cc(-c2cccs2)nc2ccccc12)N1CCN(CCO)CC1,-4%,x,x,-7%,u,-1%
CCOC(=O)c1[nH]c(C)c(C(=O)Nc2ccccc2F)c1C,u,2%,5µM*,-7%,u,-26%
Cc1ccccc1OCCCCn1c(CO)nc2ccccc21,-6%,-2%,-54%,-9%,-12%,-11%
COC(=O)c1sc(NC(=O)c2c(C)noc2C)nc1C,u,x,x,-2%,24µM*,6%
COc1ccc(C(=O)NCCC2=CCCCC2)cc1OC,u,0%,15%,u,u,29%
COC(=O)Nc1ccc2c(c1)OCO2,6%,0%,17%,5%,u,-1%
COc1cc(/C=C2/C(=O)NN(c3ccccc3)C2=O)cc(Br)c1O,10%,x,x,-2%,17µM*,-4%
Cc1nc(NC(=O)c2ccccc2)sc1-c1csc(N)n1,0%,-10%,-41%,29%,9.5µM*,u
Cc1ccc2nc(-c3ccc(NC(=O)c4ccc(S(C)(=O)=O)cc4)cc3)sc2c1,x,x,x,x,2%,x
COc1ccccc1/C=N/Nc1cc(C)nc2ccc(C)cc12,7%,x,x,11%,-12%,16%
O=C(c1cn(-c2ccccc2)nc1-c1ccc(Cl)cc1)N1CCOCC1,-1%,1%,18%,-2%,u,-1%
O=C(/C=C/c1ccccc1Cl)Nc1ccc(Cl)cn1,u,x,x,1.1µM*,-6%,u
O=C(NCCc1ccccc1Cl)c1ccc2c(c1)nc1n2CCCCC1,x,x,x,x,0.54µM*,x
